In the supplement of paper PMC13380429:

System: Vero E6 infected with SARS-CoV-2
Assay: inhibition of SARS-CoV-2 cytopathic effect; higher = more antiviral protection, active = above 15
Conditions: 48 h

Measured: inhibition of SARS-CoV-2 cytopathic effect

N=C1NC(=O)/C(=C/c2ccc(O)cc2)S1 [mirin]
inactive: 1 nM -0.65% | 8.33 nM 0.66% | 100 nM -0.71% | 833.33 nM -3.88% | 10000 nM 1.33%

O=C(OCC(COC(=O)c1cccnc1)(COC(=O)c1cccnc1)COC(=O)c1cccnc1)c1cccnc1 [niceritrol]
inactive: 1 nM -3.51% | 8.33 nM -0.29% | 100 nM 2.18% | 833.33 nM 0.03% | 10000 nM 6.17%

Cc1cccc(Nc2nc(-c3ccncc3)cs2)c1
active: 10000 nM 48.4%
inactive: 1 nM 0.53% | 8.33 nM -0.51% | 100 nM -0.62% | 833.33 nM 8.36%

CC(C)(C(=O)NCC(F)(F)C(F)(F)F)C(=O)N[C@@H]1C(=O)Nc2ccccc2-c2ccccc21
inactive: 1 nM -4.06% | 8.33 nM -4.36% | 100 nM -4.95% | 833.33 nM -5.35% | 10000 nM -3.87%

CCC(=O)c1ccc(OCC(O)CN2CCN(c3ccccc3)CC2)cc1 (stereo not given) [centpropazine]
inactive: 1 nM -4.09% | 8.33 nM -0.61% | 100 nM -2.65% | 833.33 nM -0.96% | 10000 nM -0.58%

O=C(O)CCC/C=C\C[C@@H]1[C@@H](/C=C/[C@@H](O)COc2cccc(Cl)c2)[C@H](O)C[C@@H]1O (racemic) [cloprostenol-(+/-)]
inactive: 1 nM -2.05% | 8.33 nM 0.95% | 100 nM 2.48% | 833.33 nM 5.03% | 10000 nM 0.05%

COc1ccc(C2CC(c3ccccc3)=NN2c2ccc(S(N)(=O)=O)cc2)cc1 (stereo not given)
inactive: 1 nM 0.58% | 8.33 nM 2.1% | 100 nM 1.18% | 833.33 nM -2.57% | 10000 nM 0.95%

O=C1Nc2ccc(Cl)c3c2C1(CCCCN1CC=C(c2ccc(Cl)cc2)CC1)CCC3 (stereo not given)
inactive: 1 nM 0.36% | 8.33 nM -1.45% | 100 nM -2.5% | 833.33 nM -2.84% | 10000 nM -3.25%

COc1ccc2c3c1O[C@H]1C[C@@H](O)C=C[C@@]31CCN(C)C2 [galantamine]
inactive: 1 nM 0.63% | 8.33 nM 3.15% | 100 nM 2.16% | 833.33 nM 2.11% | 10000 nM 0.3%

CC1=C(C(=O)O)N2C(=O)[C@@H](NC(=O)[C@H](N)C3=CCC=CC3)[C@H]2SC1 [cephradine]
inactive: 1 nM 0.46% | 8.33 nM -1.94% | 100 nM -0.29% | 833.33 nM 0.485% | 10000 nM -2.73%

Nc1ccc(-c2ccc3ncc4ccc(=O)n(-c5cccc(C(F)(F)F)c5)c4c3c2)cn1 [torin-2]
inactive: 1 nM 0.99% | 8.33 nM -0.26% | 100 nM -2.28% | 833.33 nM -4.78% | 10000 nM -8.11%

CC/C(=C(\c1ccc(O)cc1)c1ccc(OCCN(C)C)cc1)c1ccccc1 [afimoxifene]
inactive: 1 nM -2.83% | 8.33 nM 1.16% | 100 nM 3.76% | 833.33 nM -0.54%
active: 10000 nM 40%

Cc1cc(CCCOc2c(C)cc(-c3noc(C(F)(F)F)n3)cc2C)on1 [pleconaril]
inactive: 1 nM 2.59% | 8.33 nM 0.33% | 100 nM -1.07% | 833.33 nM 0.02% | 10000 nM -1.34%

N#Cc1c(N)nc(SCc2ncc[nH]2)c(C#N)c1-c1ccc(O)cc1
inactive: 1 nM -0.59% | 8.33 nM -2.41% | 100 nM 1.83% | 833.33 nM -3.13% | 10000 nM 0.18%

C[C@H](/C=C/[C@H](C)C(C)(C)O)[C@H]1CC[C@H]2/C(=C/C=C3C[C@@H](O)C[C@H](O)C3)CCC[C@]12C [paricalcitol]
inactive: 1 nM 0.83% | 8.33 nM 3.37% | 100 nM -0.2% | 833.33 nM 1.21% | 10000 nM -0.81%

Cc1c(C2CCN(CCc3ccccc3)CC2)noc1-c1ccc(Cl)cc1
inactive: 1 nM -1.74% | 8.33 nM 5.24% | 100 nM 6.13% | 833.33 nM 4.32% | 10000 nM -5.7%

O=C(/C=C/c1cccc(F)c1)NC1CC1 [cinflumide]
inactive: 1 nM 2.05% | 8.33 nM 3.3% | 100 nM 0.17% | 833.33 nM 2.25% | 10000 nM 8.23%

CN(C/C=C/C#CC(C)(C)C)Cc1cccc2ccccc12 [terbinafine]
inactive: 1 nM 5.77% | 8.33 nM 2.3% | 100 nM 8.59% | 833.33 nM 6.27% | 10000 nM 8.15%

Cc1cc(-c2nc3cc(F)ccc3s2)ccc1NC(=O)[C@@H](N)CCCCN [phortress]
inactive: 1 nM -1.03% | 8.33 nM -0.88% | 100 nM -0.54% | 833.33 nM -2.21% | 10000 nM -5.43%

COC(=O)[C@H](CC(C)C)NC(=O)c1ccc(NC[C@@H](N)CS)cc1-c1cccc2ccccc12
inactive: 1 nM -1.19% | 8.33 nM 4.63% | 100 nM -0.9% | 833.33 nM -1.25% | 10000 nM -4.69%
